Measured values taken from PubChem BioAssay (Tox21).
“And” between values parts separate entries of the source, which are not always exact repeats. Equal entries are not always repeated. The source made the active and inactive calls. Unless noted, calls follow the shape of the dose curve; as a rule, active = well fitted curve in the direction sought with a large enough effect in the repeat runs; inconclusive = weak or mixed curves; inactive = no such curve, though single readings can be large; an effect the other way counts as inactive or inconclusive.

Assays:
[1] = qHTS assay to identify small molecule antagonists of the thyroid receptor (TR) signaling pathway (AID 743065); also: nearly all actives have a fitted effect of over 55% in size; also: potency is read from the fitted curve at half-maximal effect
In short: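 GH3.TRE-Luc rat pituitary cells (two TREs driving luciferase) were dosed with compound, then stimulated with 1 nM T3 (final) for 23.5 h at 37 C. ONE-Glo luminescence was the read-out, with CellTiter-Fluor fluorescence as the cytotoxicity counter-screen.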

[2] = test system: thyroid hormone receptor (rat, GH3 cells); assay: qHTS assay to identify small molecule agonists of the thyroid receptor (TR) signaling pathway (AID 743066; calls by dose curve)
[3] = molecular target: Estrogen receptor (Homo sapiens) (UniProt P03372); assay: qHTS assay to identify small molecule antagonists of the estrogen receptor alpha (ER-alpha) signaling pathway (AID 743069; active = well fitted curve in the direction sought with a large enough effect in the signal ratio in the repeat runs, not every such curve was filed as active; inconclusive = weak or mixed curves, or effect the other way; inactive = no such curve, though single readings can be large or run the other way; the % refers to the signal ratio; also: potency is read from the fitted curve at half-maximal effect)
In short: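 In this cell-based reporter format, GripTite HEK293 cells harbouring ER-alpha-UAS-bla were grown overnight with 2% charcoal-stripped FBS, dosed with DMSO-dissolved compounds, then challenged with 17beta-estradiol. After 18 hr at 37C, beta-lactamase activity was detected by FRET fluorescence.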

[4] = molecular target: Estrogen receptor (Homo sapiens) (UniProt P03372); assay: qHTS assay to identify small molecule agonists of the estrogen receptor alpha (ER-alpha) signaling pathway (AID 743075; calls by dose curve; also: potency is read from the fitted curve at half-maximal effect)
[5] = qHTS assay to identify small molecule antagonists of the estrogen receptor alpha (ER-alpha) signaling pathway using the BG1 cell line - cell viability counter screen (AID 743081);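 also: compound given together with 17beta-estradiol as the ER stimulus; nearly all actives have a fitted effect of over 45% in size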; also: potency is read from the fitted curve at half-maximal effect
Aromatase (Homo sapiens) = Aromatase (Homo sapiens) (UniProt P11511); assay: qHTS assay to identify aromatase inhibitors (AID 743083); also: nearly all actives have a fitted effect of over 55% in size; also: potency is read from the fitted curve at half-maximal effect
[6] = qHTS assay to identify aromatase inhibitors - cell viability counter screen (AID 743084);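 also: cells stimulated with testosterone during compound exposure; nearly all actives have a fitted effect of over 55% in size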; also: potency is read from the fitted curve at half-maximal effect
[7] = molecular target: Aryl hydrocarbon receptor (Homo sapiens) (UniProt P35869); assay: qHTS assay to identify small molecule that activate the aryl hydrocarbon receptor (AhR) signaling pathway (AID 743085);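 also: HG2L7.5c1 human HepG2 liver cells with stably integrated DRE-driven firefly reporter; series mostly up to about 70 µM; nearly all actives have a fitted effect of over 15% in size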
In short: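 Measured in HG2L7.5c1 cells: CellTiter-Fluor signal (30 min incubation, 37C) for viability, then luciferase luminescence (30 min, room temperature). Compound contact time was 24 h at 37C, following a 5 h pre-incubation.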

[8] = molecular target: Peroxisome proliferator-activated receptor gamma (Homo sapiens) (UniProt P37231); assay: qHTS assay to identify small molecule antagonists of the peroxisome proliferator-activated receptor gamma (PPARg) signaling pathway (AID 743191; calls by dose curve; also: nearly all actives have a fitted effect of over 30% in size; also: potency is read from the fitted curve at half-maximal effect)
In short: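 GeneBLAzer PPARg UAS-bla HEK293H cells, 5 h post-plating, exposed to compounds 17 h at 37C. LiveBLAzer B/G FRET substrate added for 1 h at room temperature; beta-lactamase reporter read by fluorescence intensity.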

[9] = qHTS assay for small molecule agonists of the antioxidant response element (ARE) signaling pathway (AID 743202; active = well fitted activation curve with a large enough effect in the signal ratio in the repeat runs, not every such curve was filed as active; inconclusive = weak or mixed curves, or effect the other way; inactive = no such curve, though single readings can be large or run the other way; the % refers to the signal ratio; also: potency is read from the fitted curve at half-maximal effect)
In short: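 HepG2 ARE-bla cells; 16 h treatment at 37 C; FRET-based beta-lactamase fluorescence read after 2 h substrate incubation at room temperature.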

[10] = qHTS assay for small molecule agonists of the antioxidant response element (ARE) signaling pathway - cell viability counter screen (AID 743203; calls by dose curve; also: nearly all actives have a fitted effect of over 55% in size)
In short: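 Viability counter screen: stably transfected ARE-bla HepG2 line, 16 hrs compound exposure at 37C/5% CO2, ATP-based CellTiter-Glo luminescence measured in the reporter wells.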

[11] = qHTS assay for small molecule activators of the heat shock response signaling pathway - cell viability counter screen (AID 743209); also: nearly all actives have a fitted effect of over 50% in size
In short: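 Viability of HSE-bla HeLa cells is measured with CellTiter-Glo in the wells already used for the reporter read. Compound exposure lasts 5 h at 37 C, and luminescence is read after 30 min at room temperature.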

[12] = qHTS assay for small molecule activators of the heat shock response signaling pathway (AID 743210; active = well fitted activation curve with a large enough effect in the signal ratio in the repeat runs, with a control signal flat, not every such curve was filed as active; inconclusive = weak or mixed curves; the % refers to the signal ratio;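 also: HeLa cells with beta-lactamase reporter driven by heat shock elements; series mostly up to about 63 µM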)
In short: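 Following overnight attachment, HSE-bla HeLa cells received test compounds for 5 h at 37 C; beta-lactamase activity was then detected via FRET substrate fluorescence.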

[13] = qHTS assay to identify small molecule agonists of the peroxisome proliferator-activated receptor delta (PPARd) signaling pathway - cell viability counter screen (AID 743211); also: nearly all actives have a fitted effect of over 55% in size
In short: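 Following 5 h plating at 37 C and 5% CO2, PPARd UAS-bla HEK293H cells took up test compounds for 17 h. Viability was quantified by luminescence 30 min after CellTiter-Glo addition at room temperature.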

[14] = qHTS assay to identify small molecule antagonists of the estrogen receptor alpha (ER-alpha) signaling pathway - cell viability counter screen (AID 743074; calls by dose curve; also: nearly all actives have a fitted effect of over 45% in size)
[15] = qHTS assay to identify small molecule that activate the aryl hydrocarbon receptor (AhR) signaling pathway - cell viability counter screen (AID 743086);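 also: HepG2 liver cells carrying the AhR DRE luciferase reporter; series mostly up to about 70 µM; nearly all actives have a fitted effect of over 45% in size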
In short: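 HepG2-AhR-luc (HG2L7.5c1) cells, 4000/well, treated 24 h at 37 C with compound; viability measured as CellTiter-Fluor fluorescence after 30 min in the same wells as the luciferase read.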

[16] = molecular target: Peroxisome proliferator-activated receptor gamma (Homo sapiens) (UniProt P37231); assay: qHTS assay to identify small molecule agonists of the peroxisome proliferator-activated receptor gamma (PPARg) signaling pathway (AID 743094; active = well fitted activation curve with a large enough effect in the signal ratio in the repeat runs, not every such curve was filed as active; inconclusive = weak or mixed curves, or effect the other way; inactive = no such curve, though single readings can be large or run the other way; the % refers to the signal ratio)
In short: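 Reporter activation was scored by fluorescence of cleaved LiveBLAzer B/G substrate (1 h, room temperature) in PPARg-bla HEK293H cells previously treated 17 h at 37C with DMSO-dissolved compounds.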

[17] = qHTS assay to identify small molecule antagonists of the peroxisome proliferator-activated receptor gamma (PPARg) signaling pathway - cell viability counter screen (AID 743194); conditions: Potency: co-treated with 50 nM rosiglitazone; also: nearly all actives have a fitted effect of over 55% in size
In short: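 Cytotoxicity counter screen in PPARg-bla HEK293H cells, same wells as reporter assay. Compounds plus 50 nM rosiglitazone (final) for 17 h at 37 C, then viability read by CellTiter-Glo luminescence.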

[18] = molecular target: Estrogen receptor (Homo sapiens) (UniProt P03372); assay: qHTS assay to identify small molecule agonists of the estrogen receptor alpha (ER-alpha) signaling pathway using the BG1 cell line (AID 743079); also: potency is read from the fitted curve at half-maximal effect; nearly all actives have a fitted effect of over 20% in size
[19] = qHTS assay to identify small molecule antagonists of the estrogen receptor alpha (ER-alpha) signaling pathway using the BG1 cell line (AID 743080; calls by dose curve;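 also: BG1 cells stimulated with 17beta-estradiol alongside compound; nearly all actives have a fitted effect of over 25% in size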; also: potency is read from the fitted curve at half-maximal effect)
In short: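 BG1Luc4E2, endogenous ER-alpha, 4xERE-luc; 5 d charcoal-stripped FBS, phenol red free; 24 h plating; cpd + 17beta-estradiol 21.5 h, 37 C/5% CO2; CellTiter-Fluor viability 30 min, then ONE-Glo luciferase 30 min RT.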

Measured: Potency

Sequence of Peroxisome proliferator-activated receptor gamma (Homo sapiens) (P37231 whole entry, looked up): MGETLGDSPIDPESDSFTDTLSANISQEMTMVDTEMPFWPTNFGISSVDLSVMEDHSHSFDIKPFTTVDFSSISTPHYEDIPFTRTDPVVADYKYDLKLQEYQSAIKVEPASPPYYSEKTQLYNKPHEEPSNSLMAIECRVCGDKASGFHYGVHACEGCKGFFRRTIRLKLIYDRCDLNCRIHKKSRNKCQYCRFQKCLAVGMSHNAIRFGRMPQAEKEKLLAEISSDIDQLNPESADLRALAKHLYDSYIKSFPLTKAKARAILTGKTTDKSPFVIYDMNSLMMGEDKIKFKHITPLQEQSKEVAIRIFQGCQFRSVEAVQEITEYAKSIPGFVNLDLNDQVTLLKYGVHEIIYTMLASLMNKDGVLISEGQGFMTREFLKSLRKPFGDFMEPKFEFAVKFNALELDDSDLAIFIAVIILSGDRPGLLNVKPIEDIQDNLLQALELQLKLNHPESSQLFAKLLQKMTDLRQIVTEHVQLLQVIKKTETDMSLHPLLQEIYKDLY
Sequence of Aromatase (Homo sapiens) (P11511 whole entry, looked up): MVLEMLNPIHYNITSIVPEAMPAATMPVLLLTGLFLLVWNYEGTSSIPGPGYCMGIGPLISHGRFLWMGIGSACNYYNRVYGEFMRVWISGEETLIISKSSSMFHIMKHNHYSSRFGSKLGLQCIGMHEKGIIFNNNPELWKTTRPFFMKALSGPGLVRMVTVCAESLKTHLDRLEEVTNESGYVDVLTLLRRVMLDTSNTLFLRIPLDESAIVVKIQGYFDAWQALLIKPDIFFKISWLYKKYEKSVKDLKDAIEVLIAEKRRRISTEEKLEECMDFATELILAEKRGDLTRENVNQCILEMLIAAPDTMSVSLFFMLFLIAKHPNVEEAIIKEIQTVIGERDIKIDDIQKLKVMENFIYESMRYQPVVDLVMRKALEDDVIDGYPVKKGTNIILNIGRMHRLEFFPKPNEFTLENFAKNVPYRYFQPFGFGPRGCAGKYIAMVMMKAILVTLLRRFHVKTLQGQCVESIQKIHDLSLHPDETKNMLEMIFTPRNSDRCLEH
Sequence of Estrogen receptor (Homo sapiens) (P03372 whole entry, looked up): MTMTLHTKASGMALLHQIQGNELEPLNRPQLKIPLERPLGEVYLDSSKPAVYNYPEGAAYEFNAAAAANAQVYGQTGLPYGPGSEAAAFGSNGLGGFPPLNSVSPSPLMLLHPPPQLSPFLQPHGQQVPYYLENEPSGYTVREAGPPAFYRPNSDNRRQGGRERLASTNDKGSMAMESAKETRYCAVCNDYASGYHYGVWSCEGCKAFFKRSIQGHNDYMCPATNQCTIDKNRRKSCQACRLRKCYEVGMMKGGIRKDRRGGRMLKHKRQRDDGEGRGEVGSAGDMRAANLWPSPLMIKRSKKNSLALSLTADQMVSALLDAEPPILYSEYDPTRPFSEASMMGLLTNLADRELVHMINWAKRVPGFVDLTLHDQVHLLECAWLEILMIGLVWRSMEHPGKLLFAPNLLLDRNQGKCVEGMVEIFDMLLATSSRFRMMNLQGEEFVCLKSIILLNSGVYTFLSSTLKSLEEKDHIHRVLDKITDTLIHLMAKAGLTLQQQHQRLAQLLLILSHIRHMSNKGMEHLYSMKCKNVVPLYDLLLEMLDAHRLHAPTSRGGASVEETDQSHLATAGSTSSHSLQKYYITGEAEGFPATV
Sequence of Aryl hydrocarbon receptor (Homo sapiens) (P35869 whole entry, looked up): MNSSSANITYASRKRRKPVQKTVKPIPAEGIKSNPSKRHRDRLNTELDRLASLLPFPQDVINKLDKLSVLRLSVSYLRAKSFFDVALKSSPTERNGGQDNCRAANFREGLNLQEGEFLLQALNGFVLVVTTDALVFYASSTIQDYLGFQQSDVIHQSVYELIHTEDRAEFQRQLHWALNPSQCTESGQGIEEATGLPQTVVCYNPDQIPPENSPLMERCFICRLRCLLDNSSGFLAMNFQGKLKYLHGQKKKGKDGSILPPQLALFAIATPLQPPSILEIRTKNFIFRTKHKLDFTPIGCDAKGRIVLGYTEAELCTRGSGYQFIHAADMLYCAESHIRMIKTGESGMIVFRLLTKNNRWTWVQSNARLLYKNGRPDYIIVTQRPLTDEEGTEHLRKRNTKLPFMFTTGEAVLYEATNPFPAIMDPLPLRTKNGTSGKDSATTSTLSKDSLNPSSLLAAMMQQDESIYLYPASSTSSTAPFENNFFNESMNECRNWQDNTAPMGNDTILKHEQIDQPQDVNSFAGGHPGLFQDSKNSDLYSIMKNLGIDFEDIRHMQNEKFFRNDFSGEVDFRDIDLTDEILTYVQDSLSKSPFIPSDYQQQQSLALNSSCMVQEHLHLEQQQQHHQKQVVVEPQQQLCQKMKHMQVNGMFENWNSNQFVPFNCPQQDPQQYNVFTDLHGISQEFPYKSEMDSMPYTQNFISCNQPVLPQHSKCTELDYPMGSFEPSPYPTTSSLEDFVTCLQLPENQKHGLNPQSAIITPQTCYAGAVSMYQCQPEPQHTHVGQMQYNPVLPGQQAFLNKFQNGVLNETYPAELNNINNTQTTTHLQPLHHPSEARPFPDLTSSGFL

O=[Se]=O
inactive: [2] | [4] | Aromatase (Homo sapiens) | [6] | [7] | [8] | [10] | [11] | [12] | [13]
active: [1] 21.5 µM | [3] 6.12 µM [inconclusive] | [5] 19.2 µM | [9] 8.58 µM

CCC(Br)(CC)C(=O)NC(N)=O
inactive: [1] | [2] | [14] | [5] | Aromatase (Homo sapiens) | [6] | [15] | [16] | [8] | [17] | [10] | [11] | [12] | [13]

C#CCOC(C(=O)OCCN(C)C)(c1ccccc1)c1ccccc1
inactive: [1] | [2] | [14] | [5] | Aromatase (Homo sapiens) | [6] | [7] | [15] | [8] | [17] | [9] | [10] | [11] | [12] | [13]

CCCCCCCCCC(=O)O[C@H]1CC[C@H]2[C@@H]3CCC4=CC(=O)CC[C@@H]4[C@H]3CC[C@]12C
inactive: [1] | [2] | [19] | [5] | Aromatase (Homo sapiens) | [6] | [7] | [15] | [16] | [8] | [17] | [10] | [12] | [13]
active: [4] 0.848 µM [inconclusive] | [18] 0.188 µM

C=CCN1CC[C@]23c4c5ccc(O)c4O[C@H]2C(=O)CC[C@@]3(O)[C@H]1C5
inactive: [1] | [2] | [14] | [5] | Aromatase (Homo sapiens) | [6] | [7] | [15] | [17] | [9] | [10] | [11] | [12] | [13]

C/C=C/C=O
inactive: [1] | [2] | [14] | [5] | Aromatase (Homo sapiens) | [6] | [15] | [16] | [8] | [17] | [10] | [11] | [12] | [13]

CCOC(=O)CBr
inactive: [1] | [2] | [14] | [5] | Aromatase (Homo sapiens) | [6] | [15] | [16] | [8] | [17] | [9] | [10] | [11] | [12] | [13]

O=C(O)c1ccccc1C(=O)Nc1cccc2ccccc12
inactive: [1] | [2] | [14] | [5] | Aromatase (Homo sapiens) | [6] | [15] | [16] | [8] | [17] | [10] | [11] | [12] | [13]

Clc1cccc2ccccc12
inactive: [1] | [2] | [14] | [5] | Aromatase (Homo sapiens) | [6] | [7] | [15] | [17] | [9] | [10] | [11] | [12] | [13]

CC(=O)c1cc2c(cc1C)C(C)(C)C(C)CC2(C)C (stereo not given)
active: Aromatase (Homo sapiens) 54.5 µM
inactive: [1] | [2] | [14] | [5] | [15] | [16] | [17] | [10] | [12] | [13]

CCCCOC(=O)c1ccccc1C(=O)OCc1ccccc1
inactive: [1] | [2] | [14] | [5] | Aromatase (Homo sapiens) | [6] | [15] | [16] | [17] | [9] | [10] | [12] | [13]

Cc1ccccc1CCl
inactive: [1] | [2] | [14] | [5] | Aromatase (Homo sapiens) | [6] | [15] | [16] | [8] | [17] | [10] | [11] | [12] | [13]

O=C1CN=C(c2ccccc2)c2cc(Cl)ccc2N1CC1CC1
inactive: [2] | [14] | [5] | Aromatase (Homo sapiens) | [6] | [7] | [15] | [17] | [10] | [13]
active: [1] 21.1 µM and 51 µM | [9] 32.2 µM

CC(C)O.CC(C)O.OCCN(CCO)CCO.OCCN(CCO)CCO.[Ti]
inactive: [1] | [2] | [14] | [5] | [15] | [17] | [10] | [11] | [13]

CO/C=C(/C(=O)OC)c1ccccc1COc1cccc(C(F)(F)F)n1
inactive: [2] | [7] | [15] | [11] | [12]
active: [1] 0.432 µM | [4] 1.38 µM [inconclusive] | [19] 2.17 µM | Aromatase (Homo sapiens) 68.5 µM | [6] 61.1 µM | [8] 4.36 µM
